Source: PubChem
The sample as a whole holds a higher share of hits than the screen did.
LmPK inhibitor = blocks Leishmania mexicana pyruvate kinase activity; Potency, µM (doses to about 57.5 µM), for inactives: top-dose activity change, negative = inhibition, most hits filed as inhibitors; purified LmPK, Kinase-Glo ATP luminescence, 1 h; Q27686; AID 1721; hit rate 0.37% among 290,000; further: potency means the concentration at half of the fitted maximal effect; on the % scale 0 is the no-effect control and ±100 the full control effect
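qHTS format; LmPK 0.1 nM; substrates PEP 0.5 mM and ADP 0.1 mM. One-hour room-temperature incubation, then coupled luciferase luminescence; 0.5 nM enzyme wells mark activation.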
Shiga inhibitor = inhibitors of Shiga toxin in Vero cells | Vero cells, Shiga toxin protein synthesis inhibition reporter | inhibition, % at 38.7 µM | hit rate 9.2% among 290,000 | AID 2315; in the data active means inhibition mostly above about 28%, no sharp cut-off; inactive means mostly below about 43%; further: 0% is about no effect
Sm TGR block = blocks Schistosoma mansoni thioredoxin glutathione reductase; Q962Y6; purified TGR, DTNB reduction, TNB absorbance 405 nm; Potency, µM (doses to about 114 µM), for the others: top-dose activity change, negative = inhibition, usual class: inhibitors; hit rate 3% among 360,000; AID 485364; further: potency means the concentration at half of the fitted maximal effect; on the % scale 0 is the no-effect control and ±100 the full control effect; nearly all actives have a fitted effect of over 60% in size
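First, TGR (20 nM dispensed) and NADPH were mixed with compound. Second, a 15 min room-temperature incubation followed. Third, further NADPH and then DTNB were added to start the reaction. Finally, TNB absorbance was monitored kinetically.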
CHX counter = affects cycloheximide protein synthesis inhibition readout, counter-screen; cell reporter, cycloheximide protein synthesis inhibition counterscreen; max response, %; hit rate 12% among 300,000; AID 2314; in the data active means max response mostly above about 13%, no sharp cut-off; inactive means mostly below about 14%; further: read at 38.3 µM for the half of the compounds with a filed dose; 0% is about no effect
FBPA Giardia inh = blocks Giardia fructose-bisphosphate aldolase activity; purified Giardia FBPA; A8B2U2; Potency, µM (doses to about 59.6 µM), for the others: at the top dose activity, negative = inhibition, most hits filed as inhibitors; hit rate 0.71% among 290,000; further: potency means the concentration at half of the fitted maximal effect; on the % scale 0 is the no-effect control and ±100 the full control effect; nearly all actives have a fitted effect of over 55% in size
Target sequence (A8B2U2 whole entry, looked up): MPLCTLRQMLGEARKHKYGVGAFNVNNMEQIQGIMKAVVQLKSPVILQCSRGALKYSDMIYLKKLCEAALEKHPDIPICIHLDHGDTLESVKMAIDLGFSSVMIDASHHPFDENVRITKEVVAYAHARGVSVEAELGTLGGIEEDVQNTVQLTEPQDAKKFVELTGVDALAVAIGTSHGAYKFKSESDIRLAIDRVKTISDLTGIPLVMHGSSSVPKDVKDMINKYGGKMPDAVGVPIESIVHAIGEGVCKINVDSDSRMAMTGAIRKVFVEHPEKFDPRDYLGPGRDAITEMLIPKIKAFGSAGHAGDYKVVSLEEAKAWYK
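Giardia FBPA (40 nM reagent) was preincubated 10 min at RT with compound (up to 57.5 uM final), then substrate plus GAPDH/TPI/NAD/arsenate coupling system with diaphorase/resazurin was added; resorufin fluorescence (525/598 nm) was read after 20 min.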
Tb PYK inh = inhibitors of Trypanosoma brucei pyruvate kinase. AID 624173. Potency, µM (highest dose often 76.8 µM), without a hit: at the top dose activity, negative = inhibition, usual class: inhibitors. TbPYK enzyme, Kinase-Glo Plus ATP luminescence, 45 min. hit rate 0.12% among 410,000. Q57TT1; further: potency means the concentration at half of the fitted maximal effect; on the % scale 0 is the no-effect control and ±100 the full control effect; nearly all actives have a fitted effect of over 50% in size
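TbPYK + substrate in 50 mM TEA pH 7.2, 100 mM KCl, 10 mM MgCl2, 0.05% BSA, 0.01% Tween-20; cpd pinned; ADP 130 uM final; 45 min RT; Kinase-Glo Plus 10 min; luminescence endpoint.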
* marks the source's active call; other numbers are inactive results; ? = inconclusive; / = not tested or not shown; ! = a repeat was not active; [ ] = dose if it differs, or a comment. Unless noted, the call rests on the fitted dose curve; in most records, active means well fitted curve in the direction sought with a large enough effect; inconclusive means small, poorly fitted or top-dose-only effect, or another doubt; inactive means no such curve, though single readings can be large; an effect the other way counts as inactive or inconclusive.

SMILES	LmPK inhibitor	Shiga inhibitor	Sm TGR block	CHX counter	FBPA Giardia inh	Tb PYK inh
CN(C)S(=O)(=O)c1ccc(-c2csc(N/N=C/c3ccco3)n2)cc1	2%	29	?	19	-9%	-7%
COc1ccc(-c2nc(SC)n(C)c(=O)c2C#N)cc1OC	-12%	-25	7%	-5	-1%	-26%
O=C(/C=C/Nc1nccs1)C(F)(F)Cl	-1%	102*	/	35*	-8%	-8%
CC(C(=O)N1CCN(C(=O)c2ccco2)CC1)n1sc2ccccc2c1=O (configuration not stated)	0%	15	-3%	20	3%	0%
CCCCN1C[C@H](c2ccccc2)[C@@H](CC(=O)NC)C1=O	/	/	/	/	/	7%
CN(CCC1CCCCO1)C(=O)CCc1nnc(C2CCCCC2)o1 (configuration not stated)	2%	40*	14%	31*	0%	3%
Cc1c(C(=O)N2CCCCC2)oc2ccccc12	/	/	/	/	/	-4%
Cc1sc(=NC(=O)c2ccco2)n(C)c1-c1ccccc1	-13%	52*	14%	40*	2%	0%
CCCS(=O)(=O)N1CC(=O)N(c2cc(C)cc(C)c2)C(C)(C(=O)NC2CCCCCC2)C1 (configuration not stated)	/	/	0%	/	/	0%[15.4 µM]
Cc1ccc(-c2nc3c(c(=O)[nH]c(=O)n3Cc3ccccc3)n2C)s1	5%	-6	-11%	12	2%	/
O=C(NC1CCOCC1)C1CCC(=O)N(CCc2cccc(F)c2)C1 (configuration not stated)	2%	-6	-1%	-2	/	0%
Cn1c(=O)c2c(nc(NCc3ccccc3)n2Cc2ccc(Cl)c(Cl)c2)n(C)c1=O	/	/	10%	/	/	-3%
Cc1cccc(C)c1NC(=O)c1cc(S(=O)(=O)N2CCc3ccccc3C2)ccc1F	/	/	-18%	/	/	0%
CC(=O)NCCCC[C@H](NC(=O)OC(C)(C)C)C(=O)Nc1ccc2c(C(F)(F)F)cc(=O)oc2c1	/	-4	/	-3	0%	/
O=C(COc1ccccc1Br)NC1CC1	1%	67	-7%	15*	/	-3%
O=C(CSc1nc(-c2ccccc2)[nH]c1-c1ccccc1)Nc1ccc2c(c1)OCO2	/	/	7%	/	/	6%
Cc1ccc(CCNC(=O)c2cc(S(=O)(=O)N3CCOCC3)cn2C)cc1	-4%	-3	-2%	-1	10%	-1%
Cc1ccc(NC(=O)Cn2c(C)cc(C)c(C#N)c2=O)cc1	/	/	2%	/	/	-9%
S=c1[nH]nc(-c2cccc(Cl)c2)n1/N=C/c1ccco1	-3%	13	40µM*	8	-5%	?
CCOC(=O)c1ccc(NC(=O)CSc2nccn2-c2ccc(OCC)cc2)cc1	/	/	-4%	/	/	-15%
Clc1ccc(-c2nc(-c3ccccn3)no2)cc1Cl	?	77*	9%	66*	5%	2%
COc1cc(-c2nc3cnccn3c2Nc2ccc(C)cc2)ccc1O	-1%	2	25%	17	-5%	0%
O=C(/C=C/c1ccc(Br)cc1)NC(=S)N1CCOCC1	?	67*	4%	54*	-20%	-29%
CCn1c(Cc2c(C)[nH]c3ccccc23)nnc1SCC(=O)NCc1ccccc1	3%	-41	?	-1	3%	-13%
CC1(C)CC(=O)c2sc(NS(C)(=O)=O)nc2C1	-2%	-3	0%	-4	-15%	-6%
SMILES	LmPK inhibitor	Shiga inhibitor	Sm TGR block	CHX counter	FBPA Giardia inh	Tb PYK inh
COc1ccc(OC)c(NC2=C(c3ccccc3)C(=O)c3ccccc32)c1	/	/	35µM*	/	/	-7%
COc1ccc(S(=O)(=O)NCc2ccco2)cc1-c1nnc2c3ccccc3c(C)nn12	-5%	43	56µM*	40*	-4%	4%
CCOc1ccc(CCNC(=O)c2ccc3c(c2)NC(=O)C2CCCN32)cc1OCC (configuration not stated)	-2%	-4	50µM*	0	-7%	/
COCCNc1oc(-c2cccs2)nc1S(=O)(=O)c1ccc(C)cc1	5%	-5	-2%	4	-12%	6%
COc1ccc(-c2nc(-c3ccncc3)no2)cc1	-9%	88*	6%	53*	11%	0%
COc1ccc(C(CNC(=O)Cc2cccs2)N(C)C)cc1 (configuration not stated)	-4%	19	10%	11*	10%	1%
CC(=O)c1ccc(NC(=O)CCc2c(C)nn(-c3ccc4nncn4n3)c2C)cc1	/	/	-3%	/	/	1%
CCN(CC)C(=O)CSc1nc(N)c2c3c(sc2n1)CC(C)CC3 (configuration not stated)	5%	57*	-5%	21*	8%	4%
COC(CNC(=O)[C@H](Cc1ccccc1)N1Cc2ccccc2C1=O)OC	-1%	-3	-20%	-1	-1%	1%
Nn1c(-c2cccs2)nc2sc3c(c2c1=O)CCCC3	-16%	108*	5%	35*	-3%	7%
Cc1csc(CNc2ncnc3ccc(-c4ccc5c(ccn5C)c4)cc23)c1	/	/	-7%	/	/	/
O=C(Nc1ccccn1)c1ccc(COc2ccccc2Cl)o1	0%	89*	-25%	30*	10%	-2%
COc1cccc(C(=O)Nc2nnc(S(=O)(=O)N3CCCc4ccccc43)s2)c1	/	/	7%	/	/	-10%
CCC1=Nc2cc(C(=O)NC3CCCC3)ccc2Sc2ccc(Br)cc21	/	/	-4%	/	/	-3%
Cc1ccc(NC2=Nc3ccccc3CC2)cc1	-20%	32	-17%	11*	3%	-12%
Cc1ccc(-n2nnnc2CNC(=O)c2ccccc2)cc1C	/	/	8%	/	/	1%
CCN(c1cccc(C)c1)C1C(=O)c2ccccc2N1C(C)=O (configuration not stated)	0%	-1	22µM*	7	?	-6%
CN(CC(=O)Nc1ccccc1Cl)C(=O)COC(=O)c1nc(Cl)c(Cl)c(Cl)c1Cl	0%	53*	18µM*	45*	-19%	-14%
Cc1ccc(Cl)c2sc(N3CCN(C(=O)c4ccco4)CC3)nc12	/	/	5%	/	/	-8%
COc1cccc(C(=O)Nc2nc3c(c(=O)[nH]2)CCCC3)c1	-11%	18	-3%	20*	-11%	-6%
Cc1cccc(NC(=O)CCn2cnnn2)c1	6%	13	89µM*!	19	1%	1%
